# Screening results deposited in PubChem by National Center for Advancing Translational Sciences (NCATS).
# JMJD2A Tudor inh: qHTS Assay for Inhibitors of JMJD2A-Tudor Domain | AlphaScreen JMJD2A-Tudor / H3K4me3 peptide binding | Lysine-specific demethylase 4A (Homo sapiens), O75164 | Potency, µM (highest dose often 114 µM), inactives show top-dose activity change, negative = inhibition, hits mostly inhibitors | 390,000 compounds, 4.4% hits; further: on the % scale 0 is the no-effect control and ±100 the full control effect; nearly all actives have a fitted effect of over 50% in size
# G9a inh: qHTS Assay for Inhibitors of Histone Lysine Methyltransferase G9a; Histone-lysine N-methyltransferase EHMT2 (Homo sapiens), Q96KQ7; G9a H3K9 monomethylation, AlphaScreen, 2 h; Potency, µM (highest dose often 102 µM), inactives show top-dose activity, negative = inhibition, usual class: inhibitors; 350,000 compounds, 8.8% hits; AID 504332, 2011; further: on the % scale 0 is the no-effect control and ±100 the full control effect; nearly all actives have a fitted effect of over 75% in size
# Target sequence (Q96KQ7 913-1193 limits assumed): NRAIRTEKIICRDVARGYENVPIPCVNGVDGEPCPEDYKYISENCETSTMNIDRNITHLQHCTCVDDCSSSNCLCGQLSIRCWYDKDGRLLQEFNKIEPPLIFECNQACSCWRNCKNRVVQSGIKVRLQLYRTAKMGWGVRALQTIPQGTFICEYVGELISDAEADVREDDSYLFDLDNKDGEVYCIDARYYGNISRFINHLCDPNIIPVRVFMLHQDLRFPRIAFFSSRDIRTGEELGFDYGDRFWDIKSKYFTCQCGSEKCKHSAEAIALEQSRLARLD
#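 AlphaScreen detection with an anti-monomethyl H3K9 antibody quantified product after a 2 h room-temperature reaction containing 500 nM biotinylated H3K9 peptide, 20 µM SAM and 20 nM enzyme, which had been preincubated 15 min with compound.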
# L3MBTL1 inh: qHTS Assay for the Inhibitors of L3MBTL1 | AlphaScreen L3MBTL1–H3K9me1 peptide binding | Potency, µM (top dose mostly 57.1 µM), inactives show at the highest dose activity, negative = inhibition, actives largely listed as inhibitors | 230,000 compounds, 0.66% hits; further: on the % scale 0 is the no-effect control and ±100 the full control effect; nearly all actives have a fitted effect of over 60% in size
#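 L3MBTL1 50 nM + b-AHA-H3(1-15)K9me1 75 nM, 30 min RT; compound added, 30 min RT; streptavidin donor/Ni-chelate acceptor beads 10 ug/mL each final, 30 min RT dark; AlphaScreen read.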
# HP1b binding inh: HTS for Inhibitors of HP1-beta Chromodomain Interactions with Methylated Histone Tails. 390,000 compounds, 0.56% hits. Potency, µM (highest dose often 114 µM), without a hit: at the top dose activity change, negative = inhibition, actives largely listed as inhibitors. AlphaScreen HP1-beta / biotin-H3K9me3 peptide binding. AID 540317, 2011; further: nearly all actives have a fitted effect of over 70% in size
# Target sequence (P83916 whole entry, looked up): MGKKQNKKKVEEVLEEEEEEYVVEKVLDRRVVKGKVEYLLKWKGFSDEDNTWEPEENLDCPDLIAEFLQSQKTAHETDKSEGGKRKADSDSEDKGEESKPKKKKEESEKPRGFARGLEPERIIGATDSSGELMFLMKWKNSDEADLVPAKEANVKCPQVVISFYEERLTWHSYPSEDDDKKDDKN
#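 AlphaScreen: HP1-beta (50 nM) preformed 30 min with biotin-H3(1-18)K9me3 peptide (50 nM) in PBS pH 7.4, 0.01% Tween-20. Compound added for 30 min at RT, then streptavidin donor/nickel chelate acceptor beads (10 ug/mL) for 30 min.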
# BAZ2B block: qHTS Assay for Inhibitors of BAZ2B. Bromodomain adjacent to zinc finger domain protein 2B (Homo sapiens), Q9UIF8. Potency, µM (doses to about 114 µM), for the others: at the highest dose activity change, negative = inhibition, actives largely listed as inhibitors. 360,000 compounds, 4.4% hits. AlphaScreen BAZ2B-H3K14Ac peptide displacement; further: on the % scale 0 is the no-effect control and ±100 the full control effect; nearly all actives have a fitted effect of over 60% in size
#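 Compounds, titrated to a top concentration of 110 uM, were incubated 30 min at room temperature with preformed BAZ2B/acetyl-K14 H3 peptide complex (50 nM each). Proximity signal was measured by AlphaScreen after 20 min with beads.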
# Starred values were filed as active, the others as inactive; ? = inconclusive; · = not tested or not shown; [ ] = another dose, or the depositor's remark. This is a sample that favours compounds with a hit; in the whole collection about 11% have one here. The call rests on the fitted dose curve; in most records, active means well fitted inhibition curve with a large enough effect; inconclusive means small, poorly fitted or top-dose-only effect; inactive means no such curve, though single readings can be large or run the other way. Potency means the concentration at half of the fitted maximal effect.
SMILES,JMJD2A Tudor inh,G9a inh,L3MBTL1 inh,HP1b binding inh,BAZ2B block
COc1ccc(-c2cc(C(=O)Nc3ccc(S(=O)(=O)Nc4onc(C)c4C)cc3)c3ccccc3n2)cc1,?,50µM*,-24%,-12%[57 µM],?
CCc1cccc(NC(=O)CSc2n[nH]c(-c3ccccc3Cl)n2)c1,-22%,6%[59 µM],·,13%[57 µM],2%
COc1cccc(C(=O)Nc2nnc(-c3cccs3)o2)c1,-13%,-4%,7%,50%,?
N#Cc1c(SCC(=O)Nc2cccc(C(F)(F)F)c2)sc2c(O)cc(=O)[nH]c12,-29%,45µM*,·,-7%,?
Cc1ccccc1N/C(=N/S(=O)(=O)c1ccccc1)c1ccc(F)cc1,-7%[11.4 µM],4%,-1%,2%,-15%
COC(=O)c1cc(NC(=O)c2ccccc2)c(=O)oc1C,-2%,45µM*,·,-14%,-1%
CC1=Nc2cc(C(=O)NCCc3ccc(Cl)cc3)ccc2Sc2ccc(C)cc21,-21%,-30%[59 µM],·,8%,-27%
Cc1nn(-c2ccccc2)c2c1C(c1ccc(Br)s1)C(C#N)=C(N)O2 (centres undefined),13µM*,16µM*,?,?,11µM*
Cc1ccccc1NC(=O)/C(=C/c1ccco1)c1ccccc1,-17%[57.1 µM],32µM*,·,8%,?
COc1ccc(-c2cc(C(F)(F)F)n3ncc(-c4ccccc4)c3n2)cc1,?,?,·,-1%,?
Oc1ccccc1C1=Nc2ncnn2C(c2ccccc2)C1 (centres undefined),-23%,18µM*,7%,2%,-25%
CC1(C)Cc2cccc(Oc3cc(NN4CCCCC4)c([N+](=O)[O-])cc3[N+](=O)[O-])c2O1,?,35µM*,-5%,-11%,?
O=C(NC1CCCCC1)C(c1ccncc1)N(Cc1ccccc1)C(=O)c1ccc(-c2ccccc2)[nH]1 (centres undefined),?,28%[0.501 µM],-24%,-18%,?
COC(=O)c1ccc(CSc2nc3ccccc3s2)o1,47%,3%[59 µM],28%,81%,69%
CCOc1ccc(CNC(=O)c2cc3c(=O)n(Cc4cccs4)ccc3nc2C)cc1,-10%,32%[59 µM],·,78%,?
CC(C)(C)c1ccc(Oc2ccc(NC(=O)c3ccccc3C(=O)O)cn2)cc1,-18%,56µM*,-21%,77%,-22%
Cc1ccc(-n2c(C3CC3c3ccc(Cl)cc3)n[nH]c2=S)cc1 (centres undefined),-27%,2µM*,·,17%,-28%
CCc1cc2cc(C)cc(C)c2[nH]c1=S,8.9µM*,1.4µM*,·,-25%,?
CC(C)n1c(-c2ccco2)csc1=Nc1cccnc1,56µM*,13µM*,-22%,?,28µM*
O=C(O)c1ccc(S(=O)(=O)c2ccc3c(c2)C(=O)N(NC(=O)c2ccccc2)C3=O)cc1,6%,-3%,·,46%,0%
C=CCc1cc(OC)ccc1OCCN(C)Cc1ccccc1,25µM*,13µM*,-15%,?,50µM*
O=C(CCC(=O)N1CCOc2ccc(Cl)cc21)NCCCN1CCC(Cc2ccccc2)CC1,-26%,12%,0%,22%,-37%
CCOC(=O)C1=C(Cc2ccc(F)cc2)C(=O)c2ccccc2C1=O,20µM*,8.9µM*,·,?,40µM*
c1cc[n+](CCC[n+]2ccccc2)cc1,?,11µM*,·,11%,0%
CCc1ccc(NC(=O)CNC(=O)[C@@H]2Cc3ccccc3CN2)cc1,-12%,79µM*,·,14%,-23%
SMILES,JMJD2A Tudor inh,G9a inh,L3MBTL1 inh,HP1b binding inh,BAZ2B block
O=C(O)c1ccccc1Nc1ccc([N+](=O)[O-])c2nonc12,-31%,45µM*,·,?,40µM*
CCn1cc(CNC(=O)c2ccc(OC3CCN(Cc4ccccn4)CC3)cc2)cn1,-24%,19%,·,25%[57 µM],-15%
CC(C)(C)OC(=O)N1CCC(c2c(C(=O)NCc3cccs3)cnn2-c2cccc(F)c2)CC1,-22%,-22%[59 µM],·,21%,6%[57.1 µM]
Cc1ccc(S(=O)(=O)c2c(C)nn(-c3ccccc3)c2OC(=O)c2ccco2)cc1,79µM*,?,-1%,9%,-37%
Cc1cccc(N=Cc2cc3c(cc2[N+](=O)[O-])OCO3)c1,-26%,-5%[0.501 µM],-1%,?,?
COc1ccc(S(=O)(=O)N(Cc2nc(-c3cccc(C)c3)no2)C2CCCCC2)cc1,14%,23%[59 µM],·,63%,0%
CCn1c(=O)n(CC)c2cc(N3CCCC3)c(NC(=O)c3ccc(C)c([N+](=O)[O-])c3)cc21,?,8.9µM*,·,12%,-32%
COc1ccccc1NNC(=O)c1cccnc1Oc1ccccc1,-15%,7.1µM*,-12%,12%,4%
Cn1c(=O)c(=O)n(C)c2cc(NS(=O)(=O)c3ccc(Br)cc3)c(Cl)cc21,-14%,3%[59 µM],·,15%,-12%
COc1ccc(N2CCN(c3nc(NCCO)nc(N4CCOCC4)n3)CC2)cc1,-31%,?,-3%,-16%,?
CCCCn1c(N)c(N(CCC(C)C)C(=O)c2ccc(N3CCCC3=O)cc2)c(=O)[nH]c1=O,3%,35µM*,1%,26%,7%
CC(C)(C)OC(=O)N1CCN(c2nc(-c3cccs3)nc3ccccc23)CC1,5%,·,·,57%,·
O=C(Nc1ccc2oc(-c3cccnc3)nc2c1)c1ccc(-c2ccccc2)o1,?,11µM*,·,-20%,?
O=C(O)c1ccc(C=C(c2nc3ccccc3s2)c2nc3ccccc3s2)cc1,?,?,-22%,-14%,?
O=C1CC(c2ccccc2)Cc2[nH]c(=O)c(C(=O)Nc3cccc(Cl)c3)cc21 (centres undefined),3%,51%[59 µM],·,58%,10%
C=CCC(O)[C@H](Cc1cnc2ccccc2c1)[C@H](/C=C/CCCC)c1ccccc1 (some centres undefined),2%,·,·,60%,·
C/C(=N\NC(=O)c1cccc(N/N=C(\C)c2ccncc2)c1)c1ccncc1,-25%,-41%,-25%,-10%,?
